From PubChem BioAssay (NCI)
Compounds without any hit were thinned out: in the full panel of roughly 79,000, 15% have a hit. Active and inactive are the calls of the source. No stated cut-off is given here; in the data, active means growth inhibition above about 70%; inactive means the rest. Where a SMILES comes first, the peptide text is derived from it. [ ]: non-standard residue; d: D form. The star is where a group is joined. mTyr = N[CH](Cc1cccc(O)c1)C(=O)O; Cbz = O=C(OCc1ccccc1)*; OBn = c1ccc(CO*)cc1

How the values were obtained:
[1] = NCI Yeast Anticancer Drug Screen. Data for the rad50 strain (AID 155);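 further: 0% = growth of vehicle-only cultures of the same strain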; details: S. cerevisiae rad50 strain growth inhibition, active compounds read high
In short: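 Compounds were tested on a yeast strain with an engineered DNA damage repair alteration; the reported value is growth inhibition normalised to vehicle treatment.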

[2] = NCI Yeast Anticancer Drug Screen. Data for the mec2-1 strain (AID 157); details: S. cerevisiae mec2-1 strain, active compounds read high
In short: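 Compounds were applied to mec2-1 yeast cells. Their growth was then compared with that of vehicle-treated cultures to give growth inhibition.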

[3] = NCI Yeast Anticancer Drug Screen. Data for the sgs1 mgt1 strain (AID 161);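 further: 0% = growth of cultures given vehicle only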; details: S. cerevisiae sgs1 mgt1 strain, active compounds read high
In short: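 Growth of a repair-deficient yeast mutant was monitored after compound treatment and expressed as inhibition relative to vehicle-treated cultures.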

[4] = NCI Yeast Anticancer Drug Screen. Data for the cln2 rad14 strain (AID 165);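 further: 0% = growth equal to vehicle treated cultures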; details: S. cerevisiae cln2 rad14 strain, active compounds read high
In short: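 Strain: cln2 rad14 yeast, altered in cell cycle control and DNA damage repair. Read-out: growth inhibition vs vehicle.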

[5] = NCI Yeast Anticancer Drug Screen. Data for the bub3 strain (AID 167); details: S. cerevisiae bub3 mutant strain, active compounds read high
In short: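 Growth of a checkpoint-deficient yeast mutant is measured after compound exposure. Values represent inhibition relative to vehicle.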

[6] = NCI Yeast Anticancer Drug Screen. Data for the mlh1 rad18 strain (AID 175); details: S. cerevisiae mlh1 rad18 strain growth inhibition, active compounds read high
In short: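 A repair-deficient yeast strain is exposed to test compound, and growth is scored relative to vehicle-treated controls.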

[7] = at 5.0 µM (retest, dose inferred, filed as 0.5)
[8] = at 50.0 µM (retest, dose inferred, filed as 5.0)

Measured: growth inhibition

Cc1cc(C[P+](c2ccccc2)(c2ccccc2)c2ccccc2)c(C)cc1C[P+](c1ccccc1)(c1ccccc1)c1ccccc1
active: [1]; at 50.0 µM 95.1% | [2]; at 50.0 µM 96.7% | [3]; at 50.0 µM 91.6% | [4]; at 50.0 µM 82.5% | [5]; at 50.0 µM 92.1% | [6]; [8] 86% | [6]; at 50.0 µM 94.5%
inactive: [1]; [7] 4% | [1]; [8] 66% | [2]; [7] -9% | [2]; [8] 49% | [3]; [7] 1% | [3]; [8] 61% | [4]; [7] 3% | [4]; [8] 32% | [5]; [7] 3% | [5]; [8] 66% | [6]; [7] 1%

CC(C)(C)N1OC2(c3ccccc3)OC3N(C(C)(C)C)OC4(c5ccccc5)OC1C2(c1ccccc1)C34c1ccccc1 (stereo not given)
active: [1]; [8] 99% | [1]; at 50.0 µM 93.7% | [2]; [8] 100% | [2]; at 50.0 µM 97.9% | [3]; [8] 99% | [3]; at 50.0 µM 72% | [4]; [8] 99% | [4]; at 50.0 µM 98% | [5]; [8] 99% | [5]; at 50.0 µM 99.2% | [6]; [8] 99% | [6]; at 50.0 µM 96%
inactive: [1]; [7] -4% | [2]; [7] -2% | [3]; [7] -5% | [4]; [7] 4% | [5]; [7] 1% | [6]; [7] 0%

CCOC(=O)C1=C(C)NC(C)=C(C(=O)OCC)C1c1ccnc2ccccc12
inactive: [1]; [7] 10% | [1]; at 50.0 µM 63.8% | [2]; [7] 7% | [2]; at 50.0 µM 54.4% | [3]; [7] -26% | [3]; at 50.0 µM 55% | [4]; [7] -8% | [4]; at 50.0 µM 63.8% | [5]; [7] 10% | [6]; [7] 10% | [6]; at 50.0 µM 55.9%
active: [1]; [8] 94% | [2]; [8] 97% | [3]; [8] 96% | [4]; [8] 93% | [5]; [8] 93% | [5]; at 50.0 µM 98% | [6]; [8] 96%

CCC(=O)Oc1ccc(-c2ccccc2)cc1Cl
active: [1]; [8] 98% | [1]; at 50.0 µM 97% | [2]; [8] 99% | [2]; at 50.0 µM 98.2% | [3]; [8] 96% | [3]; at 50.0 µM 97.5% | [4]; [8] 98% | [4]; at 50.0 µM 96% | [5]; [8] 99% | [5]; at 50.0 µM 98.8% | [6]; [8] 98% | [6]; at 50.0 µM 98.2%
inactive: [1]; [7] -3% | [2]; [7] -3% | [3]; [7] -2% | [4]; [7] -2% | [5]; [7] 14% | [6]; [7] 0%

CCCCCCCCCCCCCCCC(=O)N(CCCN(CC)CC)C(C)CCCN(CC)CC (stereo not given)
active: [1]; [7] 90% | [1]; [8] 98% | [2]; [8] 99% | [2]; at 50.0 µM 71.9% | [3]; [8] 99% | [4]; [8] 99% | [4]; at 50.0 µM 76.4% | [5]; [8] 99% | [6]; [7] 85% | [6]; [8] 97%
inactive: [1]; at 50.0 µM 60.1% | [2]; [7] 28% | [3]; [7] 51% | [3]; at 50.0 µM 44.9% | [4]; [7] 36% | [5]; [7] 53% | [5]; at 50.0 µM 19.6% | [6]; at 50.0 µM 17.7%

CC1(C)C(=O)C(C(Cl)(Cl)Cl)=C(Cl)C(=O)C1(Cl)Cl
inactive: [1]; [7] 64% | [1]; at 50.0 µM 52.5% | [2]; [7] 27% | [2]; at 50.0 µM 42.1% | [3]; [7] 38% | [3]; at 50.0 µM 64.9% | [4]; [7] 49% | [4]; at 50.0 µM 48.8% | [5]; [7] 56% | [5]; at 50.0 µM 51.1% | [6]; [7] 42% | [6]; at 50.0 µM 67.5%
active: [1]; [8] 97% | [2]; [8] 96% | [3]; [8] 93% | [4]; [8] 89% | [5]; [8] 96% | [6]; [8] 97%

COc1ccc(CSC(=S)Nc2ccccc2C(F)(F)F)cc1
active: [1]; [8] 93% | [1]; at 50.0 µM 98.3% | [2]; [8] 97% | [2]; at 50.0 µM 99.2% | [3]; [8] 99% | [3]; at 50.0 µM 99.2% | [4]; [8] 94% | [4]; at 50.0 µM 98.6% | [5]; [8] 96% | [5]; at 50.0 µM 99% | [6]; [8] 95% | [6]; at 50.0 µM 99%
inactive: [1]; [7] 8% | [2]; [7] 6% | [3]; [7] 1% | [4]; [7] -1% | [5]; [7] -3% | [6]; [7] 4%

COc1cc(/C=C/C(=O)c2ccc(O)c(OC)c2)ccc1O
inactive: [1]; [7] 20% | [1]; [8] 38% | [1]; at 50.0 µM 14% | [2]; [7] 16% | [2]; [8] 29% | [2]; at 50.0 µM 47.8% | [3]; [7] 9% | [3]; [8] 26% | [3]; at 50.0 µM 54% | [4]; [7] 8% | [4]; [8] 27% | [4]; at 50.0 µM 34.2% | [5]; [7] 17% | [5]; [8] 67% | [5]; at 50.0 µM 56.1% | [6]; [7] 18% | [6]; [8] 31% | [6]; at 50.0 µM 6.6%

COC(=O)C(Cc1cccc(O)c1)NC(=O)C(CC(=O)OCc1ccccc1)NC(=O)OCc1ccccc1 (stereo not given) (Cbz-Asp(OBn)-[mTyr]-OMe; configuration not given here)
active: [1]; [8] 70% | [1]; at 50.0 µM 77.2% | [2]; at 50.0 µM 74.8% | [3]; [8] 87% | [3]; at 50.0 µM 85.7% | [4]; at 50.0 µM 89.8% | [5]; at 50.0 µM 91% | [6]; [8] 75% | [6]; at 50.0 µM 80.9%
inactive: [1]; [7] -12% | [2]; [7] -6% | [2]; [8] 21% | [3]; [7] 2% | [4]; [7] 9% | [4]; [8] 64% | [5]; [7] -10% | [5]; [8] 55% | [6]; [7] -4%

c1ccc(C2CC(c3ccc4ccccc4c3)=Nc3ccccc3S2)cc1 (stereo not given)
active: [1]; at 50.0 µM 76.8% | [2]; [8] 72% | [3]; [8] 78% | [3]; at 50.0 µM 80.8% | [5]; [8] 91% | [5]; at 50.0 µM 96.5% | [6]; [8] 76% | [6]; at 50.0 µM 88.1%
inactive: [1]; [7] 0% | [1]; [8] 40% | [2]; [7] -4% | [2]; at 50.0 µM 50.6% | [3]; [7] 8% | [4]; [7] -11% | [4]; [8] 19% | [4]; at 50.0 µM 69.5% | [5]; [7] 21% | [6]; [7] 3%
